Measured values from PubChem BioAssay (NCI).
Values joined by “and” are separate entries in the source; they are usually repeats but may differ in a detail not shown here. Equal values may be shown once. This is part of a sample that, as a whole, favours compounds with a hit. Of some 79,000 tested, about 15% had one in any assay. Some compounds were tested as several samples or in several runs, with calls that do not always agree. Active and inactive are the calls of the source. Cut-off read from the data, not from the text of the source: active = growth inhibition above about 70%; inactive = the rest.

Legend:
[1] = NCI Yeast Anticancer Drug Screen. Data for the rad52 strain (AID 147);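 note: 0% = growth of vehicle-treated control cultures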; conditions: S. cerevisiae rad52 mutant growth inhibition, stronger effect = higher value
Method in brief: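 Inhibition of yeast growth, referenced to vehicle controls, was the measured output for a strain with defective DNA damage repair.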

[2] = NCI Yeast Anticancer Drug Screen. Data for the wt1 strain (AID 149);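 note: 0% = growth of vehicle-treated wt1 cultures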; conditions: S. cerevisiae wt1 strain (SPY 50644) growth inhibition, stronger effect = higher value
Method in brief: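 wt1 strain grown with compound or vehicle; inhibition taken from the growth difference.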

[3] = NCI Yeast Anticancer Drug Screen. Data for the rad50EPP+ strain (AID 151);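 note: 0% = growth of vehicle-treated control cultures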; conditions: S. cerevisiae rad50 mutant strain, stronger effect = higher value
Method in brief: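 Genetically defined yeast (rad50EPP+, DNA damage repair alteration) is grown with compound, and inhibition of growth is expressed relative to vehicle-treated controls.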

[4] = NCI Yeast Anticancer Drug Screen. Data for the mgt1 strain (AID 153); conditions: S. cerevisiae mgt1 mutant growth inhibition, stronger effect = higher value
Method in brief: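 In the mgt1 strain, test compounds were added and growth inhibition was determined relative to vehicle-treated controls.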

[5] = NCI Yeast Anticancer Drug Screen. Data for the rad50 strain (AID 155);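 note: 0% = growth of vehicle-only cultures of the same strain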; conditions: S. cerevisiae rad50 strain growth inhibition, stronger effect = higher value
Method in brief: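 DNA repair mutant yeast, compound exposure, growth read-out; inhibition is taken relative to vehicle.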

[6] = NCI Yeast Anticancer Drug Screen. Data for the mec2-1 strain (AID 157); conditions: S. cerevisiae mec2-1 strain, stronger effect = higher value
Method in brief: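 Each compound was tested on mec2-1 yeast, a strain altered in DNA damage repair or cell cycle control. Growth inhibition is reported relative to vehicle.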

[7] = NCI Yeast Anticancer Drug Screen. Data for the rad14 strain (AID 159);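 note: 0% = growth of vehicle-treated control cultures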; conditions: S. cerevisiae rad14 strain growth inhibition, stronger effect = higher value
Method in brief: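 DNA repair-defective yeast, compound-exposed; % growth inhibition derived by comparison with vehicle-treated controls.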

[8] = NCI Yeast Anticancer Drug Screen. Data for the sgs1 mgt1 strain (AID 161);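 note: 0% = growth of cultures given vehicle only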; conditions: S. cerevisiae sgs1 mgt1 strain, stronger effect = higher value
Method in brief: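 Read-out: growth inhibition vs vehicle controls. Cells: mutant yeast strain deficient in DNA damage repair.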

[9] = NCI Yeast Anticancer Drug Screen. Data for the cln2 rad14 strain (AID 165);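 note: 0% = growth equal to vehicle treated cultures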; conditions: S. cerevisiae cln2 rad14 strain, stronger effect = higher value
Method in brief: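 Test compounds were added to cln2 rad14 yeast cultures; inhibition of growth was then determined by comparison with vehicle treatment.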

[10] = NCI Yeast Anticancer Drug Screen. Data for the bub3 strain (AID 167); conditions: S. cerevisiae bub3 mutant strain, stronger effect = higher value
Method in brief: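 In this screen, a yeast mutant lacking normal mitotic checkpoint function is challenged with compound. Relative growth versus vehicle gives the inhibition value.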

[11] = NCI Yeast Anticancer Drug Screen. Data for the wt2 strain (AID 169);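 note: 0% = growth of vehicle-treated yeast cultures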; conditions: S. cerevisiae wt2 strain growth inhibition, stronger effect = higher value
Method in brief: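 The panel's yeast strains carry defined changes in DNA repair or cell cycle genes. Each strain is grown with compound, and growth loss is scored relative to vehicle.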

[12] = NCI Yeast Anticancer Drug Screen. Data for the mlh1 strain (AID 171);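 note: 0% = growth of vehicle-treated control cultures of the same strain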; conditions: S. cerevisiae mlh1 strain growth inhibition, stronger effect = higher value
Method in brief: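 Inhibition values reflect reduced yeast growth in the presence of compound, referenced to vehicle controls, using a strain chosen for its alteration in DNA repair or cell cycle control.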

[13] = NCI Yeast Anticancer Drug Screen. Data for the sgs1 strain (AID 173);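 note: 0% = growth of vehicle-only control cultures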; conditions: S. cerevisiae sgs1 mutant, stronger effect = higher value
Method in brief: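 Vehicle-treated cultures served as reference for growth inhibition of a yeast strain altered in DNA damage repair or cell cycle control after compound exposure.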

[14] = NCI Yeast Anticancer Drug Screen. Data for the mlh1 rad18 strain (AID 175); conditions: S. cerevisiae mlh1 rad18 strain growth inhibition, stronger effect = higher value
Method in brief: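 Inhibition values reflect reduced growth of mutant yeast versus vehicle-treated controls following compound exposure; the mutations affect DNA damage repair.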

[15] = NCI Yeast Anticancer Drug Screen. Data for the CLN2oe strain (AID 163);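 note: 0% = growth of vehicle-only control cultures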; conditions: S. cerevisiae CLN2oe strain, stronger effect = higher value
Method in brief: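 First, the altered yeast strain was treated with each compound; second, its growth was measured; finally, inhibition was derived by comparison with vehicle controls.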

[16] = NCI Yeast Anticancer Drug Screen. Data for the rad18 strain (AID 177); conditions: S. cerevisiae rad18 mutant growth inhibition, stronger effect = higher value
Method in brief: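 Steps: expose repair-mutant yeast to compound; measure growth; express as inhibition relative to vehicle control.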

[17] = at 5.0 µM (retest, dose inferred, filed as 0.5)
[18] = at 50.0 µM (retest, dose inferred, filed as 5.0)

Measured: growth inhibition

Cc1cc(C(C)(C)CC(C)(C)C)ccc1O
active: [1]; at 33.0 µM 98% | [1]; at 100.0 µM 98% | [2]; at 33.0 µM 99% | [2]; at 100.0 µM 99% | [3]; at 100.0 µM 99% | [4]; at 33.0 µM 98% | [4]; at 100.0 µM 99% | [5]; at 33.0 µM 98% | [5]; [18] 79% | [5]; at 50.0 µM 92.3% | [5]; at 100.0 µM 99% | [6]; at 33.0 µM 99% | [6]; [18] 70% | [6]; at 50.0 µM 91.8% | [6]; at 100.0 µM 99% | [7]; at 33.0 µM 99% | [7]; at 100.0 µM 99% | [8]; [18] 99% | [8]; at 50.0 µM 93.7% | [9]; [18] 98% | [9]; at 50.0 µM 92.8% | [10]; at 33.0 µM 98% | [10]; [18] 99% | [10]; at 50.0 µM 92.4% | [10]; at 100.0 µM 99% | [11]; at 33.0 µM 99% | [11]; at 100.0 µM 99% | [12]; at 33.0 µM 95% | [12]; at 100.0 µM 99% | [13]; at 33.0 µM 99% | [13]; at 100.0 µM 99% | [14]; [18] 73% | [14]; at 50.0 µM 92.9%
inactive: [1]; at 1.2 µM -22% | [1]; at 3.7 µM -45% | [1]; at 11.0 µM 15% | [2]; at 1.2 µM -1% | [2]; at 3.7 µM -22% | [2]; at 11.0 µM 17% | [3]; at 1.2 µM -16% | [3]; at 3.7 µM -16% | [3]; at 11.0 µM 1% | [3]; at 33.0 µM 60% | [4]; at 1.2 µM -52% | [4]; at 3.7 µM -66% | [4]; at 11.0 µM -37% | [5]; at 1.2 µM 12% | [5]; at 3.7 µM 11% | [5]; [17] 25% | [5]; at 11.0 µM 38% | [6]; at 1.2 µM -41% | [6]; at 3.7 µM -58% | [6]; [17] 28% | [6]; at 11.0 µM 3% | [7]; at 1.2 µM -3% | [7]; at 3.7 µM -30% | [7]; at 11.0 µM 16% | [8]; [17] -14% | [9]; [17] 55% | [10]; at 1.2 µM -9% | [10]; at 3.7 µM -49% | [10]; [17] 6% | [10]; at 11.0 µM 32% | [11]; at 1.2 µM -20% | [11]; at 3.7 µM -34% | [11]; at 11.0 µM -10% | [12]; at 1.2 µM -16% | [12]; at 3.7 µM -53% | [12]; at 11.0 µM -16% | [13]; at 1.2 µM -17% | [13]; at 3.7 µM -38% | [13]; at 11.0 µM 14% | [14]; [17] 26%

O=c1[nH]c2ccc(Cl)cc2o1
inactive: [1]; at 1.2 µM -14% | [1]; at 3.7 µM -10% | [1]; at 11.0 µM -11% | [1]; at 33.0 µM -13% | [1]; at 100.0 µM -1% | [2]; at 1.2 µM -30% | [2]; at 3.7 µM -28% | [2]; at 11.0 µM -33% | [2]; at 33.0 µM -32% | [2]; at 100.0 µM -23% | [3]; at 1.2 µM -43% | [3]; at 3.7 µM -42% | [3]; at 11.0 µM -33% | [3]; at 33.0 µM -52% | [3]; at 100.0 µM -64% | [4]; at 1.2 µM -45% | [4]; at 3.7 µM -37% | [4]; at 11.0 µM -28% | [4]; at 33.0 µM -33% | [4]; at 100.0 µM -23% | [5]; at 1.2 µM -31% | [5]; at 3.7 µM -23% | [5]; [17] 47% and 1% | [5]; at 11.0 µM -17% | [5]; at 33.0 µM -19% | [5]; at 50.0 µM 15.6% and 15.7% | [5]; at 100.0 µM -18% | [6]; at 1.2 µM -62% | [6]; at 3.7 µM -70% | [6]; [17] 48% and -3% | [6]; at 11.0 µM -60% | [6]; at 33.0 µM -47% | [6]; at 50.0 µM 3.9% and 2.1% | [6]; at 100.0 µM -53% | [8]; [17] 6% and 1% | [8]; [18] 20% and 51% | [8]; at 50.0 µM 15.4% and -2.75% | [15]; at 1.2 µM -25% | [15]; at 3.7 µM -26% | [15]; at 11.0 µM -30% | [15]; at 33.0 µM -34% | [15]; at 100.0 µM -15% | [9]; [17] 46% and 2% | [9]; [18] 53% and 43% | [9]; at 50.0 µM 23.1% and -1.85% | [10]; at 1.2 µM -15% | [10]; at 3.7 µM -1% | [10]; [17] 57% and 20% | [10]; at 11.0 µM 7% | [11]; at 1.2 µM -27% | [11]; at 3.7 µM -27% | [11]; at 11.0 µM -31% | [11]; at 33.0 µM -27% | [11]; at 100.0 µM -6% | [12]; at 1.2 µM -41% | [12]; at 3.7 µM -33% | [12]; at 11.0 µM -56% | [12]; at 33.0 µM -41% | [12]; at 100.0 µM -27% | [13]; at 1.2 µM -36% | [13]; at 3.7 µM -47% | [13]; at 11.0 µM -48% | [13]; at 33.0 µM -34% | [13]; at 100.0 µM -22% | [14]; [17] 52% and 1% | [14]; at 50.0 µM 24.9% and -2.65% | [16]; at 1.2 µM -39% | [16]; at 3.7 µM -34% | [16]; at 11.0 µM -46% | [16]; at 33.0 µM -38% | [16]; at 100.0 µM -21%
93% (active) and 68% (inactive): [6]; [18]
98% (active) and 64% (inactive): [5]; [18]
active: [10]; at 33.0 µM 71% | [10]; [18] 92% and 96% | [10]; at 50.0 µM 87.3% and 92% | [10]; at 100.0 µM 92%
92% (active) and 32% (inactive): [14]; [18]
